Article PMC11062922 (Nature Chemical Biology, 2023)
Where two headings read alike, the source gives them in different places.

What was measured:
STK26 = test system: STK26; set-up: species or system human, MV4-11 + K-562 + COLO205 + SK-N-BE2 + OVCAR-8; conditions: read-out: apparent Kd; compound concentrations: 100 nM and 1000 nM (sheet 'Samples'), CATDS: 0.52714165558765103; n = 1
PIK3C2A = test system: PIK3C2A; set-up: species or system human, MV4-11 + K-562 + COLO205 + SK-N-BE2 + OVCAR-8; conditions: read-out: apparent Kd; compound concentrations: 100 nM and 1000 nM (sheet 'Samples'), CATDS: 5.6745724082573501E-2; n = 1
PIK3C2B = test system: PIK3C2B; set-up: species or system human, MV4-11 + K-562 + COLO205 + SK-N-BE2 + OVCAR-8; conditions: read-out: apparent Kd; compound concentrations: 100 nM and 1000 nM (sheet 'Samples'), CATDS: 8.3411679268076702E-2; n = 1
PIP4K2C = test system: PIP4K2C; set-up: species or system human, MV4-11 + K-562 + COLO205 + SK-N-BE2 + OVCAR-8; conditions: read-out: apparent Kd; compound concentrations: 100 nM and 1000 nM (sheet 'Samples'), CATDS: 1; n = 1
PIM3 = test system: PIM3; set-up: species or system human, MV4-11 + K-562 + COLO205 + SK-N-BE2 + OVCAR-8; conditions: read-out: apparent Kd; compound concentrations: 100 nM and 1000 nM (sheet 'Samples'), CATDS: 1; n = 1
PRKD3 = test system: PRKD3; set-up: species or system human, MV4-11 + K-562 + COLO205 + SK-N-BE2 + OVCAR-8; conditions: read-out: apparent Kd; compound concentrations:100 nM and 1000 nM (sheet 'Samples'); n = 1
Q6ZSR9 = Q6ZSR9 (human, UniProt Q6ZSR9); set-up: species or system MV4-11 + K-562 + COLO205 + SK-N-BE2 + OVCAR-8; conditions: read-out: apparent Kd, n = 1
RPS6KB1 = test system: RPS6KB1; set-up: species or system human, MV4-11 + K-562 + COLO205 + SK-N-BE2 + OVCAR-8; conditions: read-out: apparent Kd, n = 1
TAOK1 = test system: TAOK1; set-up: species or system human, MV4-11 + K-562 + COLO205 + SK-N-BE2 + OVCAR-8; conditions: read-out: apparent Kd; compound concentrations: 100 nM and 1000 nM (sheet 'Samples'), CATDS: 1; n = 1
RIOK2 = test system: RIOK2; set-up: species or system human, MV4-11 + K-562 + COLO205 + SK-N-BE2 + OVCAR-8; conditions: read-out: apparent Kd, compound concentrations: 100 nM and 1000 nM (sheet 'Samples'), n = 1
ACOX1 = conditions: read-out: apparent Kd, n = 1
AKT3 = conditions: read-out: apparent Kd, n = 1
BTK = conditions: read-out: apparent Kd, n = 1
CDC42 = conditions: read-out: apparent Kd, n = 1
CDK7 = conditions: read-out: apparent Kd, n = 1
MAP3K2 = conditions: read-out: apparent Kd, n = 1
PIK3CD = conditions: read-out: apparent Kd, n = 1
PRKX;PRKY = conditions: read-out: apparent Kd, n = 1
STK16 = conditions: read-out: apparent Kd, n = 1
TTN = conditions: read-out: apparent Kd, n = 1
[1] = compound concentrations:100 nM and 1000 nM (sheet 'Samples')
[2] = compound concentrations:100 nM and 1000 nM (sheet 'Lestaurtinib' of Supplementary Table 1),run:Lestaurtinib_02339_R2,Plate:MR001
[3] = compound concentrations:100 nM and 1000 nM (sheet 'Lestaurtinib' of Supplementary Table 1),run:Lestaurtinib_02422_R1,Plate:MR006
[4] = compound concentrations:100 nM and 1000 nM (sheet 'Lestaurtinib' of Supplementary Table 1),run:Lestaurtinib_02487_R1,Plate:MR012
[5] = compound concentrations:100 nM and 1000 nM (sheet 'Lestaurtinib' of Supplementary Table 1),run:Lestaurtinib_02443_R3,Plate:MR009

Sequence of Q6ZSR9 (Q6ZSR9 whole entry, looked up): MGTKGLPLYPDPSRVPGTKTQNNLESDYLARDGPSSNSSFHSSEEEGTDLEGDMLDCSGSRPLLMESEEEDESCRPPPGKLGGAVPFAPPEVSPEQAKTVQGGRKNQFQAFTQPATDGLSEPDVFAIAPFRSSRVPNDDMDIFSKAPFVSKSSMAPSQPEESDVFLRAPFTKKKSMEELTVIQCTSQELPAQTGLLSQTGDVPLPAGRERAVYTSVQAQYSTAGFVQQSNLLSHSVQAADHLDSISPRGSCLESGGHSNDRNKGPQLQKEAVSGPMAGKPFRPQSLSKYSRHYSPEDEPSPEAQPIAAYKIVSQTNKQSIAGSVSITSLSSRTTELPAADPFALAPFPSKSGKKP

`Cn1ccc(-c2cccc(Nc3ccnc4cc(-c5nccs5)ccc34)c2)n1` [GW525701_KCGS] was tested. Which potency estimated from few doses (STK26) did it give?
Its potency estimated from few doses is 1370 nM.

For `Nc1ncc(-c2ccc3nccc(-c4ccncc4)c3c2)cc1S(=O)(=O)N1CCCCC1` [GSK1693850A], which potency estimated from few doses (PIK3C2A) is on record?
Its potency estimated from few doses is 2320 nM.

What about the potency estimated from few doses (PIK3C2B) of the same molecule?
Its potency estimated from few doses is 483 nM.

How did the potency estimated from few doses (PIP4K2C) turn out when `COc1cc(Nc2nccc(N3CCC(NC(=O)C(C)c4ccc(Cl)cc4)C3)n2)cc(OC)c1OC` (centres unmarked) [GSK1379757A] was run?
Its potency estimated from few doses is 1640 nM.

`CCSc1ccc(-c2nc3n(c2-c2ccncc2)CCC3)cc1.CCSc1ccc(-c2nc3n(c2-c2ccncc2)CCC3)cc1.Cl.Cl` [SKF-106164-A2] was tested. Which potency estimated from few doses (PIM3) did it give?
The potency estimated from few doses was 1300 nM.

With `Cc1cccc(-c2nc(Nc3ccc4c(cnn4C)c3)c3ccccc3n2)n1` [GW876731X] as the molecule, how does the potency estimated from few doses (PRKD3) read?
The potency estimated from few doses was 32.8 nM.

With `CCn1c(-c2nonc2N)nc2cnc(Oc3cccc(NC(=O)c4ccc(N(C)C)cc4)c3)cc21` [GSK248233A] as the molecule, how does the potency estimated from few doses (Q6ZSR9; [1]) read?
Its potency estimated from few doses is 2120 nM.

And the potency estimated from few doses (RPS6KB1; [1])?
Its potency estimated from few doses is 978 nM.

Which potency estimated from few doses (RPS6KB1; compound concentrations: 100 nM and 1000 nM (sheet 'Samples'), CATDS: 0.26812352090996999) does the source give for `Nc1nonc1-c1nc2cnccc2n1C1CC1` [SB-736302] here?
Its potency estimated from few doses is 794 nM.

Which potency estimated from few doses (TAOK1) does the source give for `O=C(NCCNc1ccnc(Nc2ccc(F)cc2)n1)Nc1ccc2c(c1)OCO2` [GSK1379882A] here?
Its potency estimated from few doses is 1250 nM.

Which potency estimated from few doses (TAOK1) does the source give for `Cc1nnc(-c2ccc(C)c(-c3ccc(C(=O)Nc4ccc(NS(C)(=O)=O)cc4)cc3)c2)o1` [GW702865X] here?
Its potency estimated from few doses is 1620 nM.

With `Cl.c1ccc(Oc2ccc(Nc3ncc(-c4ccccc4)o3)cc2)cc1` [GW641155A] as the molecule, how does the potency estimated from few doses (RIOK2; CATDS: 1) read?
The potency estimated from few doses was 2140 nM.

For `COc1ccc2ncn(-c3cc(O[C@H](C)c4ccccc4C(F)(F)F)c(C(N)=O)s3)c2c1` [GSK317315A], which potency estimated from few doses (RIOK2; CATDS: 0.34769297632871299) is on record?
Its potency estimated from few doses is 1940 nM.

How did the potency estimated from few doses (ACOX1; compound concentrations:100 nM and 1000 nM (sheet 'Lestaurtinib' of Supplementary Table 1),run:Lestaurtinib_02364_R2,Plate:MR002) turn out when Lestaurtinib was run?
The potency estimated from few doses was 1360 nM.

What about the potency estimated from few doses (ACOX1; compound concentrations:100 nM and 1000 nM (sheet 'Lestaurtinib' of Supplementary Table 1),run:Lestaurtinib_02624_R1,Plate:MR020) of the same molecule?
Its potency estimated from few doses is 1670 nM.

And the potency estimated from few doses (AKT3; [2])?
The potency estimated from few doses was 1910 nM.

What about the potency estimated from few doses (AKT3; compound concentrations:100 nM and 1000 nM (sheet 'Lestaurtinib' of Supplementary Table 1),run:Lestaurtinib_03172_R3,Plate:MR031) of the same molecule?
Its potency estimated from few doses is 1540 nM.

And the potency estimated from few doses (BTK; [3])?
The potency estimated from few doses was 760 nM.

What about the potency estimated from few doses (BTK; [4]) of the same molecule?
Its potency estimated from few doses is 385 nM.

And the potency estimated from few doses (CDC42; compound concentrations:100 nM and 1000 nM (sheet 'Lestaurtinib' of Supplementary Table 1),run:Lestaurtinib_02437_R1,Plate:MR007)?
The potency estimated from few doses was 1440 nM.

What about the potency estimated from few doses (CDC42; compound concentrations:100 nM and 1000 nM (sheet 'Lestaurtinib' of Supplementary Table 1),run:Lestaurtinib_02765_R3,Plate:MR026) of the same molecule?
Its potency estimated from few doses is 1440 nM.

What about the potency estimated from few doses (CDK7; [4]) of the same molecule?
Its potency estimated from few doses is 132 nM.

And the potency estimated from few doses (CDK7; compound concentrations:100 nM and 1000 nM (sheet 'Lestaurtinib' of Supplementary Table 1),run:Lestaurtinib_02496_R2,Plate:MR013)?
The potency estimated from few doses was 1590 nM.

What about the potency estimated from few doses (MAP3K2; [2]) of the same molecule?
Its potency estimated from few doses is 2130 nM.

What about the potency estimated from few doses (MAP3K2; [5]) of the same molecule?
Its potency estimated from few doses is 2170 nM.

What about the potency estimated from few doses (PIK3CD; [2]) of the same molecule?
Its potency estimated from few doses is 190 nM.

And the potency estimated from few doses (PIK3CD; compound concentrations:100 nM and 1000 nM (sheet 'Lestaurtinib' of Supplementary Table 1),run:Lestaurtinib_02577_R3,Plate:MR016)?
The potency estimated from few doses was 12.4 nM.

What about the potency estimated from few doses (PRKX;PRKY; [5]) of the same molecule?
Its potency estimated from few doses is 1430 nM.

What about the potency estimated from few doses (PRKX;PRKY; compound concentrations:100 nM and 1000 nM (sheet 'Lestaurtinib' of Supplementary Table 1),run:Lestaurtinib_02896_R3,Plate:MR030) of the same molecule?
The potency estimated from few doses was 2210 nM.

What about the potency estimated from few doses (STK16; [3]) of the same molecule?
The potency estimated from few doses was 1430 nM.

What about the potency estimated from few doses (STK16; compound concentrations:100 nM and 1000 nM (sheet 'Lestaurtinib' of Supplementary Table 1),run:Lestaurtinib_03260_R1,Plate:MR033) of the same molecule?
Its potency estimated from few doses is 1340 nM.

What about the potency estimated from few doses (TTN; compound concentrations:100 nM and 1000 nM (sheet 'Lestaurtinib' of Supplementary Table 1),run:Lestaurtinib_02364_R1,Plate:MR002) of the same molecule?
Its potency estimated from few doses is 1910 nM.

What about the potency estimated from few doses (TTN; compound concentrations:100 nM and 1000 nM (sheet 'Lestaurtinib' of Supplementary Table 1),run:Lestaurtinib_02606_R2,Plate:MR019) of the same molecule?
The potency estimated from few doses was 737 nM.

For `Cc1cccc(-c2n[nH]cc2-c2ccc3ncccc3n2)n1` [GW786460X], which potency estimated from few doses (PRKD3) is on record?
Its potency estimated from few doses is 640 nM.

With `COC[C@H](NC1=NC(=O)/C(=C/c2ccc3ncccc3c2)S1)c1ccccc1` [RO4595946-000] as the molecule, how does the potency estimated from few doses (Q6ZSR9; compound concentrations: 100 nM and 1000 nM (sheet 'Samples'), CATDS: 1) read?
The potency estimated from few doses was 1580 nM.
